The supplement of paper PMC10849652
About 8,800 targets were measured; listed, in parts, are those with a hit and a random draw of the rest. About 0.5% of all pairs of compound and target were hits. A number with no mark means an inactive call.

What was measured:
Experiment in all cases: log2 fold change, soluble protein after heating vs DMSO (PISA); higher = thermal stabilisation; K562 lysate, 10 uM; active = over 0.2 and 3.5 SD of the protein, either way, in both replicates (recomputed)
[1] = compound: Cc1cn(-c2cc(NC(=O)c3ccc(C)c(Nc4nccc(-c5cccnc5)n4)c3)cc(C(F)(F)F)c2)cn1 [nilotinib]
In short: (§1)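 Pellets of K562 cells were dounce-homogenised in PBS pH 7.4 with 1 mM MgCl2, and the crude extract was held at 1 mg/mL protein for a 30 min treatment with 10 μM compound. Aliquots were heated for 3 min over 48°C-58°C and pooled before NP-40 was added to 0.5% at 4°C. The supernatant from 21,000xg for 90 min was quantified by TMTpro 16plex LC-MS/MS with channel sums equalised. Values are reported from duplicates as log-two fold change in thermal stability relative to solvent controls.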

[2] = compound: Cc1nc(Nc2n[nH]c3c2CN(C(=O)N[C@H](CN(C)C)c2ccccc2)C3(C)C)c2sccc2n1
In short: as §1

[3] = compound: Cc1nc(Nc2ncc(C(=O)Nc3c(C)cccc3Cl)s2)cc(N2CCN(CCO)CC2)n1 [dasatinib]
In short: as §1

[4] = compound: Cc1ncc(-c2ccnc(Nc3ccc(S(C)(=O)=O)cc3)n2)n1C(C)C
In short: as §1

[5] = compound: Cn1cc(-c2ccc3c(c2)CCN3C(=O)Cc2cccc(C(F)(F)F)c2)c2c(N)ncnc21
In short: as §1

[6] = compound: Cn1cc(CNCC2CCN(c3ncc(C(=O)NO)cn3)CC2)c2ccccc21 [quisinostat]
In short: as §1

[7] = compound: Cn1cncc1[C@@](N)(c1ccc(Cl)cc1)c1ccc2c(c1)c(-c1cccc(Cl)c1)cc(=O)n2C [tipifarnib]
In short: as §1

[8] = compound: NC(=O)Nc1cc(-c2cccc(F)c2)sc1C(=O)N[C@H]1CCCNC1
In short: as §1

[9] = compound: NC(=O)c1cnc(N[C@@H]2CCCC[C@@H]2N)nc1Nc1cccc(-n2nccn2)c1
In short: as §1

[10] = compound: NC1(c2ccc(-c3nc4ccn5c(=O)[nH]nc5c4cc3-c3ccccc3)cc2)CCC1
In short: as §1

Sequence of UniProt Q01968 (Q01968 whole entry, looked up): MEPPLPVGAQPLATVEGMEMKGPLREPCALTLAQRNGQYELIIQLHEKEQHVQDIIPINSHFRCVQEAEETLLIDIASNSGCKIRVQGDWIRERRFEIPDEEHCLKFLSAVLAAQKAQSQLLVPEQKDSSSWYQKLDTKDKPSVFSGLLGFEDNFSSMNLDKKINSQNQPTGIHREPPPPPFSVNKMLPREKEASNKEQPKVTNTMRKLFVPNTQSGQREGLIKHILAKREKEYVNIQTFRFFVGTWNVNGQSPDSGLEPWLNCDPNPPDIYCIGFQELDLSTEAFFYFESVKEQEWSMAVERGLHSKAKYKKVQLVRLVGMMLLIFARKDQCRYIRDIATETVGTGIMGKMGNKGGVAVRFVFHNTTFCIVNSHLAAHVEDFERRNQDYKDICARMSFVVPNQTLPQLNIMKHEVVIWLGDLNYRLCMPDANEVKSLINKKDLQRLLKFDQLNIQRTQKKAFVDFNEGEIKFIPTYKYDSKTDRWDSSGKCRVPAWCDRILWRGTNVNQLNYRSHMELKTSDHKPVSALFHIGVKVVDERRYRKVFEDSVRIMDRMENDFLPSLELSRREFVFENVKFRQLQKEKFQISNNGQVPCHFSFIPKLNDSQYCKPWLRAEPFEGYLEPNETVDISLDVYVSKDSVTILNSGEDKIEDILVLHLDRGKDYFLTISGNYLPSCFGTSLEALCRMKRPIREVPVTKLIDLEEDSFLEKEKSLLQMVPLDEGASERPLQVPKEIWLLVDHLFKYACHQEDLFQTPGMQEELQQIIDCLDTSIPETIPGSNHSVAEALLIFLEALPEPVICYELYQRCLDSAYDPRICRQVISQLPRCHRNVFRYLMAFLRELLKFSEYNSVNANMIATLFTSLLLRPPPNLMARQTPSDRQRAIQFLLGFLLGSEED
Sequence of UniProt Q92621 (Q92621 whole entry, looked up): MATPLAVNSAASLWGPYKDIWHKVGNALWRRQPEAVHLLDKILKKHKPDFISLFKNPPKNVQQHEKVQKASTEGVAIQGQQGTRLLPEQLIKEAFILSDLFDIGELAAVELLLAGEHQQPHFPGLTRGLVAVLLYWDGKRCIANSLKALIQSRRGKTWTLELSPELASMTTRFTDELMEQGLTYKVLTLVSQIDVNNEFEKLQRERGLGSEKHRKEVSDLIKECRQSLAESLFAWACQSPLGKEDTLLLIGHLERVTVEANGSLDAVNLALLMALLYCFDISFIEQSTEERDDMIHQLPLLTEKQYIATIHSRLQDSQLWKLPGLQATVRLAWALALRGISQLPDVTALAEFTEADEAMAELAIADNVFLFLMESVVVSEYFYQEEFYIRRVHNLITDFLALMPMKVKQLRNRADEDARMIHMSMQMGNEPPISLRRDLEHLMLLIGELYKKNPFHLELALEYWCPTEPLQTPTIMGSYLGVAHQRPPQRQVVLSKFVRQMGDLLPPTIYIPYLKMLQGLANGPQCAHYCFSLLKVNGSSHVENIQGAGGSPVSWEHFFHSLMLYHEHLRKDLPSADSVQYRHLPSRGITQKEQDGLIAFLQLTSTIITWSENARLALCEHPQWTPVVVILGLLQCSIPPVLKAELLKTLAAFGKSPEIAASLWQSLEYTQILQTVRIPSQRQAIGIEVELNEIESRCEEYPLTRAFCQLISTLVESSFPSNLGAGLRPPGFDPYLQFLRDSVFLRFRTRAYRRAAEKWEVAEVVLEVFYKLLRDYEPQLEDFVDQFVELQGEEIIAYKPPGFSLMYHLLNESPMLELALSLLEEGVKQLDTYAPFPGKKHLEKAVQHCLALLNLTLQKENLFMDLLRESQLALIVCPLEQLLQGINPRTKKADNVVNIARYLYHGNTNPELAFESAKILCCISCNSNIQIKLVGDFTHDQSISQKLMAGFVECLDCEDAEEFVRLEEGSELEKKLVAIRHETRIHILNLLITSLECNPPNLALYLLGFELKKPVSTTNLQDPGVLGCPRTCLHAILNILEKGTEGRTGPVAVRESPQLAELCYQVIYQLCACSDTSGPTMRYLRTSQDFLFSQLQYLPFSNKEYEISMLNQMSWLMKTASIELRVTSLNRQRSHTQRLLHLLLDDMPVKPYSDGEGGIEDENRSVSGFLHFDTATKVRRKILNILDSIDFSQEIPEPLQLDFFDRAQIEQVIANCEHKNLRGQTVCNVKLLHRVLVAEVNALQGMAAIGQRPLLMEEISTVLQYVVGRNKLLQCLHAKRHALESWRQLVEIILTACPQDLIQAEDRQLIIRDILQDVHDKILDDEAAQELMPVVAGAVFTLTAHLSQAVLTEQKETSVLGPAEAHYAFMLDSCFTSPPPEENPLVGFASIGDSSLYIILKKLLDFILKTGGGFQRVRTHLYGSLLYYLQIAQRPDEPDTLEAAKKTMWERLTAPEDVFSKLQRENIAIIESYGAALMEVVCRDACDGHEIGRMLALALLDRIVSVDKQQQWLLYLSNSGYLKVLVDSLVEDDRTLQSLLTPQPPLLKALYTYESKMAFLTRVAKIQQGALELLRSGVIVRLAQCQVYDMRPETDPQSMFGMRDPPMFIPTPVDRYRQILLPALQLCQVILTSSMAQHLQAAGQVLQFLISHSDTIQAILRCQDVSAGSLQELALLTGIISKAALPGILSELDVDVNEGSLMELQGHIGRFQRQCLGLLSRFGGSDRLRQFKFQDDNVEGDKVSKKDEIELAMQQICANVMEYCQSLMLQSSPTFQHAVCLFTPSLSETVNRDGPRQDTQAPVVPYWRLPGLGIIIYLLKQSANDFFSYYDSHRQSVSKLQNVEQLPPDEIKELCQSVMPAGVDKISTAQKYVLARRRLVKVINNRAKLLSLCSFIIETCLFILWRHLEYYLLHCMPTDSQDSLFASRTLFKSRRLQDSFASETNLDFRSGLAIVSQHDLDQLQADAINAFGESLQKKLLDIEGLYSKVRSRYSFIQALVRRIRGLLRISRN
Sequence of UniProt Q8TEW0 (Q8TEW0 whole entry, looked up): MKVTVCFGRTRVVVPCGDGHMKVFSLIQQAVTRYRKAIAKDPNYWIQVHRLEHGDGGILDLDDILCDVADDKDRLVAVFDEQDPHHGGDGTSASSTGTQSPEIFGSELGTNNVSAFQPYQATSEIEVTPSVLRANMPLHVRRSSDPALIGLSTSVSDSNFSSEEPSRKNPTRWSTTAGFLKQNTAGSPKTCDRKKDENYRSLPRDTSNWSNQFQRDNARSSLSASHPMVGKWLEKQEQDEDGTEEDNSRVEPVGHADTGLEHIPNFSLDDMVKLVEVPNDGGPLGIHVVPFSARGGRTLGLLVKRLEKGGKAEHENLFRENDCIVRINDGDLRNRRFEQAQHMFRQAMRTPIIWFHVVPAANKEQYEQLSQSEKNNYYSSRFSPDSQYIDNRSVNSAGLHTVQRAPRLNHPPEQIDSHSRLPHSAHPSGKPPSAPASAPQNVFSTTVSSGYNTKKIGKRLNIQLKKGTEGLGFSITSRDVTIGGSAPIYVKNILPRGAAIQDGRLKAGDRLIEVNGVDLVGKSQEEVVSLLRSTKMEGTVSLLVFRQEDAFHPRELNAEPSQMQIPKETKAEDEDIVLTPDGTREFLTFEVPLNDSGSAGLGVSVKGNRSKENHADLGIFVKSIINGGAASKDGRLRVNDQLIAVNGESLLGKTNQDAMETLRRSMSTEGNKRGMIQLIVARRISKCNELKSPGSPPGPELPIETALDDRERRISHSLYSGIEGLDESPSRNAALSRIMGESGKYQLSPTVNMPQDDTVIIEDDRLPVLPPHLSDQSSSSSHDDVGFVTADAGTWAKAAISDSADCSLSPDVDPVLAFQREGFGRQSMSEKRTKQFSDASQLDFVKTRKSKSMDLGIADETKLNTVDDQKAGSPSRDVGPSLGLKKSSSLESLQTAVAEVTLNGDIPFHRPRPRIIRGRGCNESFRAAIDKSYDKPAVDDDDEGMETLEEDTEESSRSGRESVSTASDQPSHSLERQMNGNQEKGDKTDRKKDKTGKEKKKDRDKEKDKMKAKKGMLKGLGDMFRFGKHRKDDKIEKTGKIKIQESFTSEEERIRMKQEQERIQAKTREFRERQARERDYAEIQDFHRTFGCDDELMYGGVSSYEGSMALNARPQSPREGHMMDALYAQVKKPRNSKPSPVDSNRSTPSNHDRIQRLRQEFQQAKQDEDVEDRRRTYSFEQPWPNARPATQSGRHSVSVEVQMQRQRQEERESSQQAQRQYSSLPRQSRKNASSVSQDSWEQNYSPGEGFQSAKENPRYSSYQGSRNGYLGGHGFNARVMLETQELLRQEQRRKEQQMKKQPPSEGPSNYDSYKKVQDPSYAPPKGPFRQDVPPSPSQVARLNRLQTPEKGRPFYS
Sequence of UniProt P40261 (P40261 whole entry, looked up): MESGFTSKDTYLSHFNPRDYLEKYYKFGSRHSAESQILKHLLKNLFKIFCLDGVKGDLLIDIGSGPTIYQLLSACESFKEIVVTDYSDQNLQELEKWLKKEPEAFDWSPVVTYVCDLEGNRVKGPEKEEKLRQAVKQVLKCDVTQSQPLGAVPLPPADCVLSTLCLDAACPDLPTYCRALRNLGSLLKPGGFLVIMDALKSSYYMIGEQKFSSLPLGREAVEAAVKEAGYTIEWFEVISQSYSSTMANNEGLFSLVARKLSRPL
Sequence of UniProt Q9Y5N5 (Q9Y5N5 whole entry, looked up, one chain of several): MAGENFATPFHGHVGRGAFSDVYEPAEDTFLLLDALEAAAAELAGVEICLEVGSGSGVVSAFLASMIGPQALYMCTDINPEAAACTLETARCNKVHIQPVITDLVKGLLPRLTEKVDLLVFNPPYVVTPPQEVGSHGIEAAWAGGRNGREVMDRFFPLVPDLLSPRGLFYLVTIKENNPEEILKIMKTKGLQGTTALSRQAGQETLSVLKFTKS
Sequence of UniProt P00480 (P00480 whole entry, looked up): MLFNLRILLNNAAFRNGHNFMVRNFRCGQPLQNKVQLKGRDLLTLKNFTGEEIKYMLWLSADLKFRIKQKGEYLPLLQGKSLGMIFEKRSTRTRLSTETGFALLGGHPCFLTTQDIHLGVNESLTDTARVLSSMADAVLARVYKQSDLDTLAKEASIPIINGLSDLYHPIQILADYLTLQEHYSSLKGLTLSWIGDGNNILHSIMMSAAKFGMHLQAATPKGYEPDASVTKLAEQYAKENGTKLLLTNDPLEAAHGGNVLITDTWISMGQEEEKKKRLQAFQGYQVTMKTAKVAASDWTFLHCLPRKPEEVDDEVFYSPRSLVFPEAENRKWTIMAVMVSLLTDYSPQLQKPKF

Target	log2 fold change [1]	log2 fold change [2]	log2 fold change [3]	log2 fold change [4]	log2 fold change [5]	log2 fold change [6]	log2 fold change [7]	log2 fold change [8]	log2 fold change [9]	log2 fold change [10]
N6AMT1 (UniProt Q9Y5N5)	-0.009	0.1	0.002	0.018	0.013	0	0.06	-0.013	-0.027	0.037
OSBPL3 isoform 2 (UniProt Q9H4L5)	0.085	-0.048	-0.191	-0.026	0.024	-0.051	-0.02	0.003	0.017	-0.151
NBN (UniProt O60934)	0.004	0.013	-0.019	0.037	0.03	0.011	0.005	0.046	-0.024	-0.015
NCKAP1L (UniProt P55160)	0.001	-0.017	-0.034	0.072	0.005	-0.034	0.032	0.055	0.017	0.023
NFAT5 isoform 5 (UniProt O94916)	-0.012	-0.07	0.008	0.046	-0.014	-0.172	-0.032	0.031	0.018	0.039
MTA3 (UniProt Q9BTC8)	0.034	-0.059	-0.005	-0.019	-0.017	-0.061	0.009	0.03	0.005	-0.047
NFATC2IP (UniProt Q8NCF5)	0.027	-0.015	0.071	-0.055	0.005	0.019	0.061	0	-0.015	0.03
NFKBIE (UniProt O00221)	-0.074	0.014	-0.053	0.424 (active)	0.002	-0.004	-0.112	0.025	0.061	-0.024
NCOR1 (UniProt O75376)	0.006	0.012	-0.031	-0.019	0.008	-0.064	-0.046	0.021	0.029	0.003
OLA1 (UniProt Q9NTK5)	0.001	-0.009	-0.023	0.006	0.018	-0.008	0.018	0.022	-0.006	0.025
NUSAP1 (UniProt Q9BXS6)	-0.001	0.004	0.045	-0.009	-0.047	0.038	-0.016	-0.024	0.002	-0.055
NUP160 (UniProt Q12769)	0.014	-0.025	-0.092	-0.032	0.021	-0.032	-0.031	0.009	0.002	-0.018
MRPL58 (UniProt Q14197)	-0.022	0.045	-0.008	-0.012	0.021	0.017	0.003	0.055	0.025	-0.032
NMRAL1 (UniProt Q9HBL8)	-0.017	0.004	-0.035	-0.005	-0.039	0.025	0.01	-0.021	0.012	0.045
NUDT5 (UniProt Q9UKK9)	0.021	0	0.045	0.008	-0.024	-0.016	-0.013	-0.018	-0.013	-0.014
PAGE2B (UniProt Q5JRK9)	0.036	-0.007	0.032	0.062	-0.016	0.001	0.026	0.041	-0.018	0.164
NSUN2 (UniProt Q08J23)	0.013	-0.004	-0.023	-0.005	0.022	0.007	0.027	0.024	-0.009	-0.011
OTC (UniProt P00480)	-0.105	-0.023	-0.347	-0.159	0.106	-0.492	0.054	-0.055	0.071	-0.075
NFATC2 (UniProt Q13469)	-0.001	-0.052	-0.033	0.061	-0.001	-0.133	-0.021	0.024	-0.025	-0.023
PARD3 (UniProt Q8TEW0)	-0.114	-0.109	0.021	-0.031	0.024	-0.002	0.121	0.029	0.199	0.105
NIFK (UniProt Q9BYG3)	0.033	-0.003	-0.012	0.035	-0.01	-0.042	0.002	0.037	-0.016	-0.038
OCRL (UniProt Q01968)	-0.095	0.083	-0.044	-0.051	0.053	-0.089	0.048	-0.018	-0.012	0.024
NUP188 (UniProt Q5SRE5)	0.025	-0.003	-0.074	-0.002	0.055	-0.024	-0.047	0.043	0.03	0.009
NELFCD (UniProt Q8IXH7)	-0.024	0.015	-0.019	-0.025	0.034	-0.083	-0.032	0.046	0.013	-0.031
MVB12A (UniProt Q96EY5)	-0.025	-0.05	0.006	0.008	0.04	0.033	0.032	0.022	-0.009	0.036
NUP205 (UniProt Q92621)	-0.014	0.004	-0.04	0.008	0.04	-0.041	-0.027	0.052	0.047	-0.012
NRIP1 (UniProt P48552)	0.035	-0.127	0.135	0.035	0	-0.437	-0.03	0.083	0.022	-0.048
NCK1 (UniProt P16333)	-0.071	0.015	-0.005	-0.037	-0.015	-0.053	0.018	0.029	0.001	0.008
NNMT (UniProt P40261)	-0.044	-0.01	0.058	0.03	0.003	-0.145	-0.008	0.004	0.035	-0.033
MTHFD1L (UniProt B7ZM99)	-0.017	0.028	-0.061	0.002	0.046	-0.055	-0.01	0.074	0.019	-0.017
